Tested on: not listed separately
Test: compound binding in COS7 lysate, probe aLAP1, primary screen, cell lysate, small-molecule microarray (AID 1124);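 further: lysate comes from COS7 cells expressing LAP1 and is applied at 0.3 µg/mL; score merges spot fluorescence near 667 nm with signal-to-noise over triplicate slides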
Details: probe aLAP1, fluorescence, higher = more signal

| Compound | composite z-score |
| --- | --- |
| CCc1cccc(NC(=O)O[C@H]2[C@H](OC(=O)Nc3ccc4c(c3)OCO4)[C@H](OC(=O)Nc3ccc4c(c3)OCO4)[C@@H](OC)O[C@@H]2CO)c1 | -0.0378 |
| C=C(COC)/C(=C/C[C@H](OC(=O)c1ccncc1)c1cccc(OCCO)c1)c1cnc2ccccc2c1 | 0.444 |
| COCCn1c(C(=O)N2CCCC2)cc2c1C[C@H]1CN(C(=O)c3ccccc3)[C@@](Cc3ccccc3)(C(=O)OC)[C@@H]21 | 0.403 |
| O=C1C2C=CC(C(O)C(c3ccccc3)c3ccccc3)N(Nc3ccccc3)C2C(=O)N1c1ccccc1 (stereo unspecified) | 0.0595 |
| Cc1ccc(S(=O)(=O)N2[C@@H](c3ccccc3)C(C(=O)O)=CC[C@H]2c2ccc(C#N)cc2)cc1 | 1.04 |
| C=CCC(OC(C)=O)[C@@H]1[C@@H](N(Cc2cc3ccccc3o2)C(=O)c2ccc(-c3ccccc3)cc2)c2cc(OCCCO)ccc2N1C(=O)c1ccc2ccccc2n1 (stereo partly specified) | 0.269 |

Tested on: Sam68 (KHDRBS1)
Test: Sam68 small-molecule binders, primary screen, biochemical, small-molecule microarray, 635 nm fluorescence (AID 1125);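 further: score merges 667 nm channel intensity with signal to noise over triplicate slides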
Details: small-molecule microarray binding, higher = more signal

| Compound | composite z-score |
| --- | --- |
| COCCCNC(=O)[C@@]1(Sc2ccc(C)cc2)CC(=O)N(C2CCCCC2)[C@@H]1c1ccc(CO)cc1I | 1.25 |
| [N-]=[N+]=NCc1ccccc1C[C@]1(C(=O)O)COC(c2ccc(OCCCO)cc2)=N1 | -0.91 |
| COC(=O)[C@@]1(Cc2ccc(OC)cc2)[C@H]2c3cc(C(=O)N(C)C)n(Cc4ccsc4Br)c3C[C@H]2CN1C(=O)c1ccccc1 | 0.399 |
| CCCCC(=C=CC[C@@H](O)c1ccc(OCCO)cc1)C[C@@H](O)c1ccccn1 | 1.15 |
| O=C1NC(=O)C2C1C=CC(C(O)c1cccc(O)c1)N2Nc1ccc(Cl)cc1Cl (stereo unspecified) | -1.81 |
| [N-]=[N+]=NCc1ccccc1C[C@]1(C(=O)NCc2ccccc2)N=C(c2ccc(OCCCO)cc2)O[C@H]1c1ccccc1CN=[N+]=[N-] | 0.839 |
| O=C1O[C@H](c2ccccc2)[C@H](c2ccccc2)N2[C@H]1[C@@H](C(=O)N1CCN(c3ncccn3)CC1)[C@]1(C(=O)Nc3ccccc31)[C@H]2c1ccc(O)cc1 | 1.29 |
| COC(=O)[C@@]1(Cc2ccc(F)cc2)[C@H]2c3cc(C(=O)N4CCCC4)n(CCO)c3C[C@H]2CN1C(=O)c1ccccc1 | -2.03 |
| O=C1NC(=O)C2C1C=CC(C(O)c1ccc(F)cc1)N2Nc1ccccn1 (stereo unspecified) | -0.288 |
| CC[C@H](C)C(=O)O[C@H]1CC[C@]2(C)C3=C(CCC2C1(C)C)[C@]1(C)CC[C@H]([C@H](C)CCCC(C)C)[C@@]1(C)CC3 (stereo partly specified) | 0.329 |
| CCCC[C@H]1OB(O)C[C@H]2C1=C(COC)C[C@H]1C(=O)C=CC(=O)[C@H]12 | 0.684 |
| CCCCCCCCCCC(O)C1C=CC2C(=O)N(C)C(=O)C2N1N1CCCCC1 (stereo unspecified) | -0.555 |
| C=CC[C@]1(C(=O)NCCCOC)N=C(c2ccc(OCCCO)cc2)O[C@H]1c1ccccc1 | 1.07 |
| CC1CC/C=C\[C@H]2OC34C=CCN(c5ccc(Cl)cc5)C(=O)[C@H]3N(CCCO)C(=O)[C@]4(C)C2C(=O)O1 (stereo partly specified) | -0.38 |
| C=C(CC1([C@@H](NP(=O)(c2ccccc2)c2ccccc2)[C@H]2C[C@@H]2CCN(C(=O)OCC)S(=O)(=O)c2ccc(C)cc2)CC1)c1ccccc1 | 0.981 |
| COCC1=C([C@H](O)CCc2ccccc2)[C@H](CO)n2c(=O)n(-c3ccccc3)c(=O)n2C1 | -0.73 |
| COC(=O)c1ccc([C@H](NC(=O)c2ccccc2)[C@]2(C)C[C@H]2C2CCCCC2)cc1 | 0.715 |
| COCCOC(=O)N1C(=O)[C@@]2(c3cc(C#CC4=CCCCC4)ccc31)[C@H](c1ccccc1OCCO)N1[C@H](c3ccccc3)[C@H](c3ccccc3)OC(=O)[C@H]1[C@@H]2C(N)=O | 1.28 |

| Compound | composite z-score |
| --- | --- |
| C=CCC(OC(C)=O)[C@@H]1[C@@H](N(Cc2cc3ccccc3o2)C(=O)Cc2ccc(OC)cc2)c2cc(OCCCO)ccc2N1C(=O)Cc1ccc2ccccc2c1 (stereo partly specified) | -0.235 |
| COc1ccc([Si](C)(C)[C@H]2[C@H](CCO)O[C@@]3(C(=O)N(Cc4ccccc4)c4ccc(N(C=O)c5ccccc5)cc43)[C@@H]2C)cc1 | 0.936 |
| CC(C)CNC(=O)[C@@H]1c2ccccc2C(=O)N(Cc2ccccc2Cl)[C@H]1c1ccc(CO)cc1 | -0.537 |
| CCCCNC(=O)c1ccc(C#C[Si](C)(C)C)c(OC(C)=O)c1 | 0.469 |
| COc1cc2c(cc1O)C(c1ccc(CN3CCCC3)cc1)N(Cc1cccc(OC(F)(F)F)c1)CC2 (stereo unspecified) | 0.658 |
| C=CCOC(=O)[C@H]1[C@@H]2C(=O)O[C@@H](c3ccccc3)[C@@H](c3ccccc3)N2[C@@H](c2ccc(OCCOC(=O)[C@H]3C[C@H]4C(=O)NCC(=O)N4[C@H]3c3ccc(O)cc3)cc2)[C@]12C(=O)Nc1ccc(I)cc12 | 0.503 |
| NC(=O)N1C(=O)C2C(C1=O)C1C=C(CCCO)C2C(c2ccc(CN3CCCC3)cc2)N1Cc1cccc(OC(F)(F)F)c1 (stereo unspecified) | 0.64 |
| C=C(CCCC)C(=O)CC[C@H](OC(C)=O)c1ccccc1OCCO | 0.368 |
| C=CCC(OC(C)=O)[C@@H]1[C@@H](N(Cc2cccc3ccccc23)C(=O)c2ccc(-c3ccccc3)cc2)c2cc(OCCCO)ccc2N1C(=O)c1ccc2ccccc2n1 (stereo partly specified) | 0.464 |
| COC(=O)[C@@]1(Cc2ccccc2)[C@@H]2[C@@H](CC(=O)[C@H]2CC(=O)C(=O)N(C)C)CN1C(=O)c1ccccc1 | -0.125 |
| COCCOC(=O)N1C(=O)[C@@]2(c3cc(C#Cc4ccc(OC)cc4)ccc31)[C@H](C(=O)Nc1nc3ccccc3s1)[C@H]1C(=O)O[C@H](c3ccccc3)[C@H](c3ccccc3)N1[C@@H]2c1ccccc1OCCO | 0.997 |
| CCc1cccc(NC(=O)O[C@H]2[C@H](OC(=O)Nc3ccc4c(c3)OCO4)[C@H](OC(=O)Nc3ccc4c(c3)OCO4)[C@@H](OC)O[C@@H]2CO)c1 | 1.29 |
| C=C(COC)/C(=C/C[C@H](OC(=O)c1ccncc1)c1cccc(OCCO)c1)c1cnc2ccccc2c1 | 1.3 |
| COCCn1c(C(=O)N2CCCC2)cc2c1C[C@H]1CN(C(=O)c3ccccc3)[C@@](Cc3ccccc3)(C(=O)OC)[C@@H]21 | 1.29 |
| O=C1C2C=CC(C(O)C(c3ccccc3)c3ccccc3)N(Nc3ccccc3)C2C(=O)N1c1ccccc1 (stereo unspecified) | 1.3 |
| Cc1ccc(S(=O)(=O)N2[C@@H](c3ccccc3)C(C(=O)O)=CC[C@H]2c2ccc(C#N)cc2)cc1 | 1.21 |
| C=CCC(OC(C)=O)[C@@H]1[C@@H](N(Cc2cc3ccccc3o2)C(=O)c2ccc(-c3ccccc3)cc2)c2cc(OCCCO)ccc2N1C(=O)c1ccc2ccccc2n1 (stereo partly specified) | -0.626 |

Reference: PubChem BioAssay
